High-throughput results from PubChem.
The entries come from a sample that favours hits as a whole.
CBX7 AlphaScr = CBX7 inhibition, primary AlphaScreen; AlphaScreen His6-CBX7 / biotin-H3K27me3 peptide binding; stronger effect = lower value; normalised signal (fraction of DMSO) (concentration not given with the values); 66,000 compounds, 1.1% hits; AID 1224903; in the data active = normalised signal below about 0.5
Target sequence (O95931 whole entry, looked up): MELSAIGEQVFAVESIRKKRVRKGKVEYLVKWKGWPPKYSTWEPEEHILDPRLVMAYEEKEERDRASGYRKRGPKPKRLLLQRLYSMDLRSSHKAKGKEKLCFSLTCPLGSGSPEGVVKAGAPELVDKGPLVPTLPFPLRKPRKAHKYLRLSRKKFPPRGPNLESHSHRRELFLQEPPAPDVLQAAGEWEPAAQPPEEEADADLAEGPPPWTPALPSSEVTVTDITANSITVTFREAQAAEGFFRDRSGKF
* hit, by the source's call.

O=C(Nc1ccc(F)cc1)C(Cc1ccccc1)NS(=O)(=O)c1cccc2cccnc12 (configuration not stated) was read as CBX7 AlphaScr 1.1.
For O=C(CSc1nnc(CNC(=O)c2ccccc2F)o1)Nc1cccc(Cl)c1 the results were CBX7 AlphaScr 0.81.
`N#Cc1ccc(-c2csc(NC(=O)c3cccc(Oc4ccccc4)c3)n2)cc1` gave CBX7 AlphaScr 1.
For O=C(Nc1nnc(-c2ccccc2Cl)o1)c1ccc(S(=O)(=O)N2CCOCC2)cc1 the results were CBX7 AlphaScr 0.052*.
For O=C(Cn1ncc2c1-c1ccccc1OC2)N1CCC(Cc2ccccc2)CC1 the results were CBX7 AlphaScr 0.97.
`O=C(Nc1cccc(F)c1)c1ccc(Br)c(S(=O)(=O)N2CCCCC2)c1` gave CBX7 AlphaScr 1.1.
Screening Cc1ccc(Nc2c(-c3ccc(C)cc3)nc3ccccn23)cc1 returned CBX7 AlphaScr 1.3.
Screening Cc1ccc2c(c1)N(CCCC(=O)NCCC1=CCCCC1)C(=O)CO2 returned CBX7 AlphaScr 0.98.
CCCCN(CCCC)S(=O)(=O)c1ccc(C(=O)Nc2nc(-c3ccccn3)cs2)cc1 was read as CBX7 AlphaScr 0.93.
For CCN(CC)c1ccc(NC(=O)c2c(-c3ccccc3)noc2C)cc1 the results were CBX7 AlphaScr 0.56.
COc1ccccc1-c1nnc(NC(=O)c2ccc(S(=O)(=O)N3CC(C)OC(C)C3)cc2)o1 (configuration not stated) was read as CBX7 AlphaScr 0.68.
`COc1ccc(-c2nnc(Nc3cccc(O)c3)c3ccccc23)cc1` gave CBX7 AlphaScr 0.43*.
CCN1C(=O)c2ccccc2S(=O)(=O)c2ccc(C(=O)N(C)C3CCCCC3)cc21 was read as CBX7 AlphaScr 1.1.
`Cc1c(Cl)cccc1NS(=O)(=O)c1ccc2c(c1)CCC(=O)N2` gave CBX7 AlphaScr 0.96.
For CN(C)CCNC(=O)c1cc(-c2ccncc2)nc2ccccc12 the results were CBX7 AlphaScr 1.1.
`O=C(CN(c1ccc(Cl)c(C(F)(F)F)c1)S(=O)(=O)c1ccccc1)NCc1cccnc1` gave CBX7 AlphaScr 0.98.
For CN(C)c1ccc(C2NC(C(=O)O)Cc3c2[nH]c2ccccc32)cc1 (configuration not stated) the results were CBX7 AlphaScr 0.25*.
Clc1ccc(Nc2c(-c3ccccn3)nc3ccc(Cl)cn23)cc1 was read as CBX7 AlphaScr 0.92.
O=C(Nc1nc(-c2ccccn2)cs1)c1cccc(Oc2ccccc2)c1 was read as CBX7 AlphaScr 0.039*.
Cc1n[nH]c(C)c1CCCCOc1ccc(C(C)(C)C)cc1 was read as CBX7 AlphaScr 0.82.
Screening CCC1CCCCN1S(=O)(=O)c1ccc(C(=O)Nc2nnc(-c3ccccc3Cl)o2)cc1 (configuration not stated) returned CBX7 AlphaScr 0.055*.
`Cc1ccc(-c2nnc(Nc3cccc(O)c3)c3ccccc23)cc1S(=O)(=O)NC(C)(C)C` gave CBX7 AlphaScr 0.4*.
Screening COc1cccc(CNc2ccc3c(c2)nc(C)n3C)c1OC returned CBX7 AlphaScr 0.84.
Screening Nc1n[nH]c(CC(=O)N(Cc2ccccc2)C2(C(=O)Nc3ccccc3)CCCCC2)n1 returned CBX7 AlphaScr 0.7.
Screening Cc1cccc(Nc2nc(-c3sc(N)nc3C)cs2)c1 returned CBX7 AlphaScr 0.48*.
For CC1CCN(CCCNC(=O)CN2C(=O)COc3ccccc32)CC1 the results were CBX7 AlphaScr 1.
For Cn1nc(-c2ccc(Cl)cc2)c2cc(C(=O)Nc3ccc4c(c3)OCO4)sc21 the results were CBX7 AlphaScr 1.1.
`Cc1cc(OCC(=O)Nc2nc3ccccc3s2)cc(C)c1Cl` gave CBX7 AlphaScr 1.1.
COCCn1c(=O)[nH]c2cc(C(=O)NCCc3c[nH]c4ccccc34)ccc2c1=O was read as CBX7 AlphaScr 0.98.
For COc1cc(OC)c(NC2c3ccccc3C(=O)N2c2ccc(C)cn2)cc1Cl (configuration not stated) the results were CBX7 AlphaScr 0.41*.
`Cc1ccc(CNC(=O)CN(c2ccc(C)cc2)S(=O)(=O)c2cccnc2)cc1` gave CBX7 AlphaScr 0.86.
For Cc1ccc2oc(-c3cccc(NC(=O)c4ccccc4Cl)c3)nc2c1 the results were CBX7 AlphaScr 0.92.
`COc1ccccc1C1C(N2C(=O)c3ccccc3C2=O)C(=O)N1c1ccc(C)cc1` (configuration not stated) gave CBX7 AlphaScr 1.
Screening CCC(=O)Nc1nc(C)c(-c2csc(Nc3ccccn3)n2)s1 returned CBX7 AlphaScr 0.88.
`Cc1ccc(NC(=O)Nc2ccc(Cc3ccncc3)cc2)cc1C` gave CBX7 AlphaScr 1.
`CCCOc1ccc(C(=O)Nc2nc3c(OCC)cccc3s2)cc1` gave CBX7 AlphaScr 1.1.
`CCc1nnc(NC(=O)c2ccc(S(=O)(=O)N3CCC(C)CC3)cc2)o1` gave CBX7 AlphaScr 0.62.
